The list is not random: actives were taken first. Their share in the collection is about 7.6%.
Cy5 interf NS3h = Cy5 fluorescence quenchers or enhancers, artefact control for HCV NS3 helicase inhibitor project, biochemical, ChemBridge library, Cy5 readout; 16,000 tested, 6% active; Cy5-dT15 DNA with NS3h, fluorescence interference; actives lie on both sides; signal over control mean, under 1 quenches; fluorescence interference ratio at 100 µM;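 active means compound fluorescence over control fluorescence at most 0.8, a quencher, or at least a set upper limit, an enhancer; inactive means ratio between 0.8 and the set upper limit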
NS3h inh CB = HCV NS3 helicase inhibitors, primary screen, biochemical, fluorescence polarization, ChemBridge library; Hepatitis C virus NS3 helicase; AID 687043, 2013; inhibition, % at 100 µM; NS3h Cy5-dT15 DNA binding; 16,000 tested, 1.6% active;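 active means inhibition above the average over every tested compound plus 3 SD, cut at about 40% in these data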
Starred values were filed as active, the others as inactive.

SMILES | Cy5 interf NS3h | NS3h inh CB
COc1ccc(NC(=O)CN(c2cccc([N+](=O)[O-])c2)S(=O)(=O)c2ccccc2)c(OC)c1 | 0.7* | 28
O=C(NC(=S)Nc1ccc(N2CCCCC2)c(Cl)c1)c1ccco1 | 1 | 9
CCOC(=O)c1ccc(-c2ccc(/C=C3/C(=O)NC(=O)N(c4ccccc4)C3=O)o2)cc1 | 0.92 | 24
Cc1ccc(CNC(=O)C(=O)NC(C)C)cc1 | 1.1 | 12
O=C1NC(=Nc2ccccc2)S/C1=C/c1ccc(O)cc1 | 1.3* | 8
COc1ccc(NC(=O)c2nn3c(c2Cl)NC(c2cccs2)CC3C(F)(F)F)cc1OC (stereo unspecified) | 0.98 | 4
O=C(O)c1ccccc1NC1=C(Cl)C(=O)N(c2cccc(Cl)c2)C1=O | 1.1 | 8
CCc1ccc(NC(=O)c2ccc(Cl)cc2Cl)cc1 | 1.1 | 21
O=C1C=CC(=O)N1c1ccc(Cc2ccc(N3C(=O)C=CC3=O)c(Cl)c2)cc1Cl | 1 | 14
CC(=O)c1ccc(N2CCC(C)CC2)c(F)c1 | 1 | 10
O=C1NC(=S)N(c2ccc(F)cc2)C(=O)/C1=C/c1ccc(F)cc1 | 0.65* | 8
O=C1S/C(=C/c2ccc(Cl)cc2Cl)C(=O)N1c1ccccc1 | 0.99 | 3
COc1ccc(OC)c(C(=O)c2c(C)oc3ccc(O)cc23)c1 | 0.97 | 10
O=C1NC(=O)N(c2cccc(Cl)c2)C(=O)/C1=C/c1ccc(Oc2ccc([N+](=O)[O-])cn2)cc1 | 0.94 | 10
O=c1/c(=C/c2cn(CCOc3ccc(Br)cc3)c3ccccc23)sc2nc3ccccc3n12 | 1 | 5
CCCS(=O)(=O)c1c(S(=O)(=O)CCC)c2ccccn2c1C(=O)c1ccc([N+](=O)[O-])cc1 | 1.1 | 13
COC(=O)c1ccc(-c2nnc(Nc3ccccc3C)c3ccccc23)cc1 | 1.1 | 0
c1ccc2oc(N3CCOCC3)nc2c1 | 1.1 | 2
COc1cc([N+](=O)[O-])ccc1N=S(C)C | 0.93 | -7
O=C(NCCNc1ccc([N+](=O)[O-])cc1Cl)c1cccc(Br)c1 | 0.95 | 3
O=[N+]([O-])c1ccc2c(c1)S(=O)(=O)N=C2Nc1cccc(Cl)c1 | 0.73* | -10
CCOc1ccc(NC(=O)/C=C/c2ccc(Cl)cc2)cc1 | 1.1 | 9
CC1(C)CC(=O)C2=C(C1)OC1=C(C(=O)CC(C)(C)C1)C2c1cccc([N+](=O)[O-])c1 | 1 | 15
O=C(O)CN1C(=O)/C(=C\c2ccc(OC(=O)c3ccc(Cl)cc3Cl)cc2)SC1=S | 1 | 6
O=[N+]([O-])c1ccc(Cl)c(S(=O)(=O)Nc2cc(Cl)ccc2Cl)c1 | 1 | 6
SMILES | Cy5 interf NS3h | NS3h inh CB
Cc1ccc(C(=O)NC(NC(=S)Nc2cc(C)ccc2C)C(Cl)(Cl)Cl)cc1 (stereo unspecified) | 0.64* | 3
O=C(Nc1ccc(NC(=O)c2ccccc2Br)cc1)c1ccccc1Br | 0.96 | 9
COc1ccc(C=C2C(=O)N(c3ccccc3)C(=S)N(c3ccccc3)C2=O)c(OC)c1 | 0.97 | -18
COc1cc(/C=C2/SC(=S)NC2=O)ccc1OCc1ccc(I)cc1 | 1.1 | 14
CC(C)CN(CC(C)C)C(=O)/C=C/c1ccc(Cl)cc1 | 1 | -9
O=C(COc1ccc(Br)cc1)Nc1cccc(NC(=O)c2cccc(Cl)c2)c1 | 1 | 6
Nc1ccc(C(=O)NCCNCCNC(=O)c2ccc(N)cc2)cc1 | 0.8* | 15
CC1CCC(C(C)C)C(OC(=O)c2ccc([N+](=O)[O-])cc2)C1 (stereo unspecified) | 1 | 6
COc1cccc(/C=C2/C(=O)ON=C2c2ccccc2)c1OC | 0.83 | 3
C=CCN1C(=O)/C(=C/c2ccc(N(C)C)cc2)C(=O)NC1=S | 1.2* | 34
O=C1OC(c2ccccc2)=N/C1=C\c1cn(-c2ccccc2)nc1-c1ccc(F)cc1 | 1.1 | 6
O=C(c1nn2c(c1Cl)NC(c1cccs1)CC2C(F)(F)F)N1CCOCC1 (stereo unspecified) | 0.67* | 1
CC(=O)Nc1cc(-c2ccc(Cl)cc2)[nH]n1 | 0.67* | 7
COc1ccc(C(=O)N/C(=C\c2ccc(-c3cccc([N+](=O)[O-])c3)o2)C(=O)NC(C)C)cc1 | 0.94 | 7
O=C1NC(=S)N(c2ccccc2F)C(=O)/C1=C/c1ccc(OCc2cccc(C(=O)O)c2)cc1 | 1 | 50*
C=CCc1ccccc1OCCOc1ccc(Br)cc1/C=C1/SC(=S)N(C)C1=O | 1.1 | 2
CCOC(=O)Nc1n[nH]c(NC(=O)OCC)c1[N+](=O)[O-] | 0.66* | 12
COc1ccc(OCC(=O)Nc2ccc(NC(=O)c3ccccc3)cc2)cc1 | 0.96 | -8
O=C(c1ccc(F)cc1)c1ccc(NS(=O)(=O)c2ccc(Cl)cc2)cc1 | 1.2* | -3
CCN(CC)CCCNC(=O)c1ccc(Cl)cc1 | 0.67* | 6
CCc1cccc(C)c1NS(=O)(=O)c1ccccc1 | 1 | 15
O=C(CSc1ccccn1)OCC(=O)c1ccc(Br)cc1 | 0.64* | 4
O=C(NC(C(Cl)(Cl)Cl)S(=O)(=O)c1ccccc1)c1ccccc1 (stereo unspecified) | 0.85 | -16
O=C1c2ccc3c4c(ccc(c24)C(=O)N1CCc1ccc(Cl)cc1)CC3 | 1 | 21
CC1=NN(c2ccc(C)c(Cl)c2)C(=O)C1 | 0.72* | -9
SMILES | Cy5 interf NS3h | NS3h inh CB
CCC(=O)Oc1cc2oc(CC)c(-c3nc(C)cs3)c(=O)c2cc1CC | 0.91 | 18
C=CCn1c(SCC(=O)N2c3ccccc3C(C)(c3ccccc3)CC2(C)C)nnc1-c1ccncc1 (stereo unspecified) | 1 | -5
CC(C)(C)NC(=O)CCN1C(=O)c2ccccc2C1=O | 1 | -3
CCC1=NN(C(=O)c2ccccc2)C(O)(c2ccc(Br)cc2)C1 (stereo unspecified) | 0.76* | 10
Cc1cccc(OCCNc2cc(Cl)ccc2[N+](=O)[O-])c1 | 0.82 | 14
O=C1NN(c2ccc(Br)cc2)C(=O)/C1=C\c1ccc(-c2cccc(C(=O)O)c2)o1 | 0.93 | 23
Oc1c(C=C2C=Nc3ccccc32)sc(=S)n1-c1ccc(Cl)cc1 | 1 | 18
Cc1ccc(O)c(NC(=O)c2cnn3c(C(F)(F)F)cc(-c4ccco4)nc23)c1 | 0.58* | 1
COc1ccccc1C=C1C(=O)NC(=S)N(c2ccccc2F)C1=O | 0.99 | 8
COc1ccc(N2C(=O)c3ccc(OCCOc4ccc5c(c4)C(=O)N(c4ccc(OC)cc4)C5=O)cc3C2=O)cc1 | 0.64* | 2
COc1cc(Br)c(C2C3=C(CC(C)(C)CC3=O)OC3=C2C(=O)CC(C)(C)C3)cc1OC | 0.77* | 9
COc1ccc(CN2C(=O)NC(=O)/C(=C\C=C\c3ccccc3)C2=O)cc1 | 1.9* | -27
O=C(COc1cccc2ccccc12)NCc1cccnc1 | 0.74* | 17
COc1ccc(S(=O)(=O)N(CC(=O)Nc2ccccc2C(F)(F)F)Cc2ccccc2)cc1OC | 0.63* | 14
COc1cc(C=C2C(=O)N(C)C(=O)N(C)C2=O)ccc1Oc1ccc([N+](=O)[O-])cn1 | 0.79* | 30
CCOc1cc(/C=C2\SC(=S)N(CC(C)C)C2=O)ccc1O | 0.78* | 13
O=C(Nc1ccc(Cl)cc1)c1cc2n(n1)C(C(F)(F)F)CC(c1ccccc1)N2 (stereo unspecified) | 1 | 32
O=C(NC(NC(=S)Nc1ccc(F)cc1)C(Cl)(Cl)Cl)c1ccc(F)cc1 (stereo unspecified) | 0.85 | 5
O=C(NCc1ccc(F)cc1)c1ccccc1I | 1 | 10
Clc1ccccc1Cc1noc(-c2ccccc2Cl)n1 | 0.92 | 2

High-throughput results (PubChem BioAssay)
